# Source: PubChem BioAssay
# BioA inh – BioA (M. tuberculosis) enzyme inhibition; purified M. tuberculosis BioA enzyme, plate reader; inhibition, % at 9.99 µM; 360,000 tested, 0.096% active; in the data active means inhibition above about 40%
# UGM FP inh – inhibitors of M. tuberculosis UDP-galactopyranose mutase. purified UGM, fluorescence polarization probe displacement. inhibition, % at 10 µM. 320,000 tested, 0.06% active. AID 504406; in the data active means inhibition above about 10%, passing the limit was not always enough
# FadD28 binding – blocks FadD28 binding to the bisubstrate probe | fluorescence polarization | inhibition, % at 12.5 µM | 360,000 tested, 0.22% active | AID 588549; in the data active means inhibition above about 8.5%, passing the limit was not always enough
# RecA splice inh – Mtb RecA intein splicing inhibition | inhibition, % (concentration not given with the values) | cell-free RecA intein splicing, fluorescence | AID 2221 | 290,000 tested, 0.75% active | P9WHJ3; in the data active means inhibition above about 30%
# Y pestis TopoI – Y. pestis Topo-I inhibition via cleavage products; activity, % at 10 µM; 360,000 tested, 0.064% active; AID 504884; Y. pestis Topo-I cleavage product accumulation, plate reader; in the data active means activity above about 50%, passing the limit was not always enough
# Rv3671c inh – inhibits the M. tuberculosis serine protease Rv3671c; P9WHR9; inhibition, % at 5.96 µM; 320,000 tested, 0.048% active; AID 2606; in the data active means inhibition above about 38%;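 further: extracellular domain of Rv3671c used as enzyme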
# Target sequence (P9WHR9 whole entry, looked up, the tested form may be a part): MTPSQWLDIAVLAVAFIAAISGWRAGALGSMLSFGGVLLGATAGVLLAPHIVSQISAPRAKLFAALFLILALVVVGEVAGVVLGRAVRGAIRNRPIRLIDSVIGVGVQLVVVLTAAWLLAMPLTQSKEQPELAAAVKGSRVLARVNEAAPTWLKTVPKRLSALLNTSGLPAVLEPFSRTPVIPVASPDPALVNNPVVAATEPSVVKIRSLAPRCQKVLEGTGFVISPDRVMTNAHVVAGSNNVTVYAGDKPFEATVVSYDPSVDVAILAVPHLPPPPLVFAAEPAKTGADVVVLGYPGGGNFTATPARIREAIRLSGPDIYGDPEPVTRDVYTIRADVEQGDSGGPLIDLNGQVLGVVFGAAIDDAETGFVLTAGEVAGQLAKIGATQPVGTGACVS
# GFP chromo cs – counter-screen GFP chromophore formation inhibition | cell-free GFP chromophore formation, fluorescence | 2,100 tested, 83% active | EC50, µM | shares compounds with RecA splice inh | AID 434968; call rule not given here
# Numbers stand for hits; n = inactive; x = no result shown. The list is not random: actives were taken first. Their share in the collection is about 0.82%.
SMILES,BioA inh,UGM FP inh,FadD28 binding,RecA splice inh,Y pestis TopoI,Rv3671c inh,GFP chromo cs
C/C=C/c1ccc2c(c1)O[C@H](CN(C)Cc1ccccn1)[C@H](C)CN([C@H](C)CO)S2(=O)=O,n,x,x,x,x,x,x
COCC(=O)N(C)C[C@H]1Oc2ncc(C#CC(C)(C)O)cc2C(=O)N([C@H](C)CO)C[C@@H]1C,n,x,x,x,x,x,x
CCCCOP(=O)(OCCCC)C1(NS(=O)(=O)c2ccccc2)C=CC(=O)c2ccccc21 (centres undefined),n,n,n,88.2,n,n,4.99
CCCCC(=O)NC(c1cccc([N+](=O)[O-])c1)c1c(OC(C)=O)ccc2ccccc12 (centres undefined),n,n,n,35,n,n,n
O=C(CCl)c1ccc(Cc2ncc(C(F)(F)F)cc2Cl)s1,n,n,n,79,n,n,3.4
CC(=O)n1cc(N(C(=O)CCl)c2ccc(C)cc2)c2ccccc21,n,n,n,91,n,n,1.7
Cc1[nH]n(-c2ccccc2)c(=O)c1C(c1ccc([N+](=O)[O-])cc1)c1c(C)[nH]n(-c2ccccc2)c1=O,x,n,n,95.0,n,n,1.6
c1ccc(Nc2cccc3c(Nc4ccccc4)cccc23)cc1,n,n,n,n,n,n,x
CC=Cc1ccc2n(c1=O)C[C@@H]1[C@@H](CO)[C@H](C(=O)N3CCC(Cc4ccccc4)CC3)N(C)[C@H]21 (mixture of isomers),n,x,x,x,x,x,x
COc1cccc(/C=N/NC(=O)c2ccc3nc[nH]c3c2)c1O,n,n,n,n,n,n,x
CC(C)=CCC1=C(OCC(=O)O)C(=O)c2ccccc2C1=O,x,n,n,63,n,n,12
CCC(=O)N(C)C[C@H]1Oc2ncc(-c3ccccc3F)cc2C(=O)N([C@H](C)CO)C[C@@H]1C,n,x,x,x,x,x,x
Cc1cc(OC(=O)c2ccco2)c2c3c(c(=O)oc2c1)CCC3,n,n,n,n,n,n,x
COc1cc(/C=N/NC(=S)Nc2cccc(Cl)c2C)ccc1OCC(=O)N1CC(C)OC(C)C1 (centres undefined),n,n,n,55,n,n,37
O=C(COC(=O)c1ccc(O)cc1)Nc1ccc(Cl)cc1,x,n,x,n,x,n,x
Cc1nnc(NC(=O)c2nc(S(=O)(=O)Cc3ccccc3C)ncc2Cl)s1,n,n,n,67.1,n,n,n
COc1ccc(CNC(=O)c2c(C)oc3c2C(=O)c2ccccc2C3=O)cc1,n,n,n,58,n,n,23
Cc1ccc(S(=O)(=O)Nc2ccc3c(c2)CC(=O)N([C@@H](C)CO)C[C@@H](C)[C@H](CN(C)C(=O)NC(C)C)O3)cc1,n,x,x,x,x,x,x
CCCCn1cnc2c(c(-c3ccccc3)c(-c3ccccc3)n2Cc2ccco2)c1=N,n,n,n,n,n,n,x
O=C(N[C@H]1CC[C@@H](CCNS(=O)(=O)c2ccc(F)cc2)O[C@@H]1CO)C1CC1,n,x,x,x,x,x,x
CC(=O)N(Cc1ccc(F)cc1)C1=C(NCc2ccccc2)C(=O)c2ccccc2C1=O,n,x,n,76.6,n,x,5.9
O=[N+]([O-])c1ccc2nc(-[n+]3c(-c4ccccc4)cc(-c4ccccc4)cc3-c3ccccc3)[nH]c2c1,x,n,n,n,n,n,x
COc1ccc(/C=C2\SC(=S)N(CCCC(=O)Nc3ccc(O)cc3)C2=O)cc1,n,n,n,40,n,n,n
COc1cccc(C(=O)Nc2ccccc2N2CCCC2)c1,n,n,n,n,n,n,x
Cc1ccccc1-c1nc2cc(Cl)ccc2c(=O)o1,x,n,n,n,n,n,x
SMILES,BioA inh,UGM FP inh,FadD28 binding,RecA splice inh,Y pestis TopoI,Rv3671c inh,GFP chromo cs
O=C(N[C@H]1CC[C@@H](CC(=O)N2CCc3ccccc3C2)O[C@H]1CO)C1CC1,n,x,x,x,x,x,x
O=C(Nc1cccc(OC(=O)c2ccco2)c1)c1ccco1,n,n,n,33,n,n,n
O=C(C1CCOCC1)N1[C@@H](CO)[C@@H]2c3ccccc3NC[C@@H]21,n,x,x,x,x,x,x
Cc1[nH]n(C)c(=O)c1C(=O)c1c(-c2ccccc2Cl)noc1C,n,n,n,74,n,n,17
Cc1ccccc1/C=N/Nc1nc2ccccc2[nH]1,x,n,n,n,n,n,x
COc1ccc(/C=C/C(=O)c2ccncc2)c2ccccc12,x,n,n,57,n,n,23
O=[N+]([O-])c1cc(C(F)(F)F)cc([N+](=O)[O-])c1NCCNC(=S)Nc1ccc(Cl)c(Cl)c1,n,n,n,30.3,n,n,n
CO[C@H]1CN(C)C(=O)c2ccc(NC(=O)C3CC3)cc2OC[C@H](C)N(C(=O)c2cnccn2)C[C@@H]1C,n,x,x,x,x,x,x
Cc1c(C(c2ccc([N+](=O)[O-])cc2)c2c(C)n(C)n(-c3ccccc3)c2=O)c(=O)n(-c2ccccc2)n1C,n,n,n,n,n,n,x
Nc1scc2c(C(=O)N/N=C/c3ccc(Cl)cc3)nn(-c3ccccc3)c(=O)c12,n,n,n,63,n,n,16
CCCCCc1cc(=O)oc2c(C(CCN3CCCC(C)C3)c3ccc4c(c3)OCO4)c(OC)cc(OC)c12 (centres undefined),n,n,n,35,n,n,20
O=C(O)c1cccc(Nc2cc(Cl)c3nonc3c2[N+](=O)[O-])c1,x,n,n,88.3,n,n,4.77
O=C(/C=C/c1ccccc1)c1ccc2c(c1)OCCCCO2,n,n,n,n,n,n,x
Cc1cc(C(=O)Cn2nc(C(=O)O)c3ccccc3c2=O)c(C)n1CC(F)(F)F,n,n,n,n,n,n,x
CO[C@@H]1CN(C)C(=O)c2cc(NC(=O)NC(C)C)ccc2OC[C@@H](C)N(Cc2cncnc2)C[C@H]1C,n,x,x,x,x,x,x
CO[C@@H]1CN(C)C(=O)c2ccc(NC(=O)C3CCOCC3)cc2OC[C@H](C)NC[C@H]1C,n,x,x,x,x,x,x
COc1cccc(S(=O)(=O)N2CC[C@H]3[C@H](CO)Nc4ccc(Br)cc4[C@H]32)c1,n,x,x,x,x,x,x
c1ccc(-c2nnnc3ccccc23)cc1,n,n,n,n,n,n,x
O=S(=O)(c1ccccc1)c1ncc(C(F)(F)F)cc1O,n,n,n,n,n,n,x
CC1(C)CC(CCNS(=O)(=O)c2ccccc2)(c2ccccc2)CCO1 (centres undefined),x,n,n,n,n,n,x
C[C@@H]1CN([C@H](C)CO)C(=O)c2cccc(NS(=O)(=O)c3cccs3)c2O[C@@H]1CN(C)Cc1ccc(C(=O)O)cc1,n,x,x,x,x,x,x
O=C(N[C@H]1CC[C@H](CCn2cc(C3CCCCC3)nn2)O[C@H]1CO)c1cccnc1,n,x,x,x,x,x,x
CC(C)=CCC/C(C)=C/CC/C(C)=C/CC/C(C)=C/CC1=C(C)C(=O)c2ccccc2C1=O,n,x,n,n,n,n,x
